A selection: hits, their analogues and other compounds. The true share with any hit is near 2.4%.
HepG2 viability = kills HepG2 cells in TGF-b inhibitor counter-screen. 410,000 compounds, 0.76% hits. Potency, µM (highest dose often 46.1 µM), without a hit: at the highest dose activity change, negative = cytotoxicity, actives largely listed as cytotoxic. AID 588856. HepG2 CAGA-GFP viability, ATP luminescence, 18 h
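HepG2 CAGA-GFP cells (1000/well, DMEM with 1% FBS) received compound, then TGF-beta at 500 pg/mL final, and were incubated 18 hours at 37 degrees C. Viability was read by CellTiter-Glo luminescence. Media-only wells were set as complete cell-killing and DMSO as no toxicity.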
ATXN viability = reduces viability in counter-screen for ATXN expression inhibitors; S2 cells (HEK-293 line with an ATXN2-luciferase reporter) viability, CellTiter-Fluor protease fluorescence, 24 h; Potency, µM (titrated, usually from 56.7 µM), usual class: cytotoxic; 400,000 compounds, 0.49% hits; AID 651635; note: nearly all actives have a fitted effect of over 40% in size
TGFb SMAD3 inh = inhibitors of TGF-b signaling; 410,000 compounds, 1.2% hits; HepG2 CAGA-GFP TGF-b/SMAD3 reporter, GFP fluorescence, 18 h; TGF-beta stimulated, 500 pg/mL final; AID 588855; Potency, µM (top dose mostly 46.1 µM), for inactives: top-dose activity, negative = inhibition, most hits filed as inhibitors; note: % is set by controls: 0 for no effect and ±100 for the full control effect; nearly all actives have a fitted effect of over 65% in size
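Read-out: total well GFP (ex488/em500-530) summed from mean per-cell fluorescence. Cells: HEPG2 CAGA-GFP, 1% FBS DMEM, 18 h at 37 degrees C with 500 pg/mL final TGF-beta. Unstimulated wells served as the full-inhibition control; stimulated DMSO wells = 0%.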
Apoferritin bind = candidate novel general anesthetic via apoferritin binding | apoferritin/1-aminoanthracene competitive binding, fluorescence | Potency, µM (top dose mostly 77.5 µM), inactives show at the top dose activity change, negative = displacement, usual class: inhibitors | 350,000 compounds, 0.074% hits | AID 485281; note: % is set by controls: 0 for no effect and ±100 for the full control effect; nearly all actives have a fitted effect of over 20% in size
Target sequence (P02791 2-175 limits assumed): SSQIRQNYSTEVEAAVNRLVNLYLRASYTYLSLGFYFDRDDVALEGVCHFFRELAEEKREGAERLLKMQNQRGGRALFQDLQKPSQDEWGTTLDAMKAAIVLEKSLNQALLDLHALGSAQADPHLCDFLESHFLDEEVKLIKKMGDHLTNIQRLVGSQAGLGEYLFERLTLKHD
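Read-out: endpoint 1-AMA fluorescence, excitation 380 nm and emission 535 nm, after compounds sit 10 min at room temperature with 10 uM horse-spleen apoferritin in 50% saturated 1-AMA/PBS. Values come from four-parameter Hill fits.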
ATXN2 expr inh = ATXN2 expression inhibition | HEK-293 ATXN2-luciferase reporter, luminescence, 24 h | Potency, µM (series often up to 57 µM), inactives show at the top dose activity change, negative = inhibition, usual class: inhibitors | 360,000 compounds, 0.72% hits; note: % is set by controls: 0 for no effect and ±100 for the full control effect; nearly all actives have a fitted effect of over 55% in size
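ATXN2-luciferase reporter cells (luciferase flanked by upstream and downstream ATXN2 gene portions) were treated 24 h at 37 °C with compounds at up to 57 uM. SteadyGlo luminescence gave expression; GF-AFC fluorescence gave viability.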
An asterisk follows results filed as active; i = inactive; ? = inconclusive; · = no result shown; [ ] = dose if it differs, or a comment. Calls come from the whole dose curve; as a rule, active = well fitted curve in the direction sought with a large enough effect; inconclusive = small, poorly fitted or top-dose-only effect, or another doubt; inactive = no such curve, though single readings can be large; an effect the other way counts as inactive or inconclusive. Potency is the fitted concentration of half-maximal effect.

SMILES	HepG2 viability	ATXN viability	TGFb SMAD3 inh	Apoferritin bind	ATXN2 expr inh
CC(C)c1ccc(OCC(=O)NC2CC(C)(C)NC(C)(C)C2)c(Br)c1	11µM*	i	?	-7%	-17%
O=C1CC(=Nc2ccc([N+](=O)[O-])cc2)NN1c1c(Cl)cc(Cl)cc1Cl	-70%	i	16µM*	·	·
CCn1nc(C)cc1C(=O)Sc1cccc(Br)c1	20µM*	i	?	-5%	-2%
Clc1cc(Br)ccc1OCCCNCc1ccccc1	13µM*	i	11µM*	2%	-18%
CNc1cc(C(=O)O)nc2ccccc12	-35%	·	?	·	·
Cc1cccc2c1Sc1ccc(Cl)cc1CC2N1CCNCC1 (stereo not drawn)	-156%	16µM*	?	·	?
CN(C)c1ccc(/C=C/c2ccc3ccccc3[n+]2[O-])cc1	-83%	·	93%	·	·
N#Cc1ccc(C23CC4(C2)[C@H](CN(P(=O)(c2ccccc2)c2ccccc2)[C@@H]4c2ccccc2)C3c2ccc(Cl)nc2)cc1 (stereo partly drawn)	-29%	?	13µM*	1%	-37%
O=C(CC1(O)C(=O)Nc2cc(Cl)cc(Cl)c21)c1ccncc1 (stereo not drawn)	-106%	25µM*	?	-14%	?
Cc1cccc(C(=O)N2CCc3cc(CNS(=O)(=O)c4ccc(F)c(Cl)c4)ccc32)c1	-18%	·	-12%	-15%	·
CCOC(=O)/C=C/C(=O)Nc1cccc([N+](=O)[O-])c1	13µM*	?	11µM*	-9%	?
CC(C)(C)CC(C)(C)N=C1Nc2ccc([N+](=O)[O-])cc2N[C@]12C[C@H]1CCCC(=O)N3CC[C@@H](C2)[C@@H]13	-27%	·	?	·	·
CCOc1ccc(Nc2nc(N)nc(CCl)n2)cc1	-61%	?	11µM*	3%	?
O=C(Cc1cccc2ccccc12)Nc1ccc(Br)cc1C(=O)O	14µM*	·	-23%	4%	·
COc1cc(=O)n2c(c1C(=O)N(C)Cc1ccsc1)CCN(Cc1cnn(C)c1C)CC2	·	i	·	·	·
COc1cccc(Nc2nc(C(N)Cc3ccccc3)cs2)n1 (stereo not drawn)	-95%	?	11µM*	·	?
CS(=O)(=O)c1ccc2nc(NC(=O)c3cccs3)sc2c1	10µM*	i	-22%	0%	?
CCc1ccc(/C=C2\SC(=S)N(CCCC(=O)Nc3ccccn3)C2=O)cc1	11%	?	?	-13%	4.5µM*
COc1ccc(-c2csc(C(C)(O)c3ccc(F)c(F)c3)n2)cn1 (stereo not drawn)	-21%	i	-23%	·	-17%
COc1cc(CCc2ccccc2)c(C(=O)O)c(O)c1C/C=C(/C)CCC=C(C)C	14µM*	i	13µM*	·	0%
O=C(CNC(=O)c1ccccc1F)N/N=C/c1cc(Br)ccc1OC(=O)/C=C/c1ccco1	-17%	i	-27%	-13%	?
C=CC[C@@H](CC(=O)N(CCO)Cc1ccccc1)C(=O)N[C@H](COC(=O)[C@@H](CC=C)Cc1ccc(F)cc1)Cc1c[nH]c2ccccc12	-13%	?	?	·	0%
O=C1c2ccccc2-c2onc3c(NCCO)cc(NC4CCCCC4)c1c23	-41%	?	11µM*	-8%	?
COc1ccc2nc(NC(=O)c3cc(C)oc3C)sc2c1	-51%	i	4%	0%	20%
Cc1csc(C)[n+]1CCC1CCCCC1	-5%	·	-18%	·	·
SMILES	HepG2 viability	ATXN viability	TGFb SMAD3 inh	Apoferritin bind	ATXN2 expr inh
CC(C)C[C@@H](COCc1cccc(C(F)(F)F)c1)N1CCN(C(=O)c2ccc(C(F)(F)F)cc2)CCC1=O	·	28µM*	·	·	?
CCC(CO)Oc1cc(NCc2ccc(C(C)(C)C)cc2)c2ncn(C(C)C)c2c1 (stereo not drawn)	-88%	32µM*	?	·	?
COC(=O)NC(CC(C)=O)c1ccc2c(c1)OCO2 (stereo not drawn)	·	·	·	-8%[15.3 µM]	·
Cc1ccc(NC(=O)CCC(=O)N/N=C/c2ccc(O)cc2O)cc1	-18%	i	0%	-21%	-16%
Cc1cc(=O)oc2c(O)c(O)ccc12	-22%	i	-4%	4%	-17%
Cc1ccc(S(=O)(=O)N2C[C@H]3C(=O)C[C@@H](c4ccccc4)N(S(=O)(=O)c4ccccc4C)[C@H]3C[C@H]2c2ccccc2)cc1	-4%	i	-19%	·	11%
N=c1c2c(ncn1Cc1ccco1)Oc1ccc3ccccc3c1C2c1ccccc1 (stereo not drawn)	-2%	·	0%	10%	22µM*
Cc1c(N=C2NC(=O)/C(=C/c3ccc(O)cc3)S2)c(=O)n(-c2ccccc2)n1C	10µM*	?	0%	-6%	4%
O=C(c1ccccc1)c1coc2c1C(=O)c1ccccc1C2=O	10µM*	i	?	-10%	-1%
O=C(Nc1cccc(NC(=O)c2ccccc2)n1)c1ccccc1	1%	?	5%	-23%	7%
CCOC(=O)C1=CC[C@@H](c2ccccc2)N(S(=O)(=O)c2ccc(C)cc2)[C@H]1C	22µM*	i	?	·	-3%
CC(C)(C)n1ncc2c(=O)n(Cc3ccccc3Cl)cnc21	-4%	·	-9%	·	·
Cc1oc(-c2ccccc2Cl)nc1CS(=O)(=O)CC(=O)NC(C)CCc1ccccc1 (stereo not drawn)	-14%	?	10µM*	104%	?
CCOC(=O)c1ccc(NC(=O)Cn2nc(SC)c(S(=O)(=O)c3ccc(Cl)cc3)c2N)cc1	-34%	?	5µM*	1%	?
O=C1C(=O)c2c(ccc3ccccc23)-c2ccccc21	-4%	5µM*	?	·	3.2µM*
Nc1c(N=Nc2ccc([N+](=O)[O-])cc2)c(S(=O)(=O)O)cc2cc(S(=O)(=O)O)c(/C=C/c3ccccc3)c(O)c12	-19%	·	-3%	·	·
CCCSc1oc(-c2cccs2)nc1S(=O)(=O)c1ccc(C)cc1	0%	i	-24%	-12%	-8%
CC(=O)N(Cc1cccnc1)c1nc2c(F)cc(F)cc2s1	-20%	·	-21%	-10%	·
O=C(N/N=C/c1cccs1)c1n[nH]c2c1CCCC2	-46%	i	6%	9%	15µM*
CS(=O)(=O)c1ccc([C@H](O)[C@H](CF)NC(=O)C(Cl)Cl)cc1	·	·	·	-6%[29.3 µM]	·
Cc1ccc2nc(Nc3nc(-c4ccccc4)cc(=O)[nH]3)nc(C)c2c1	3%	i	?	?	-25%
O=C(CCS(=O)(=O)c1ccccc1)N(Cc1cccnc1)c1nc2c(Cl)cccc2s1	0%	·	4µM*	-1%	·
Cc1ccc(S(=O)(=O)N[C@H]2COC(=O)C/C=C\[C@@H](C)COC(=O)C/C=C\[C@@H]2C)cc1	·	·	·	-14%[15.3 µM]	·
Cc1ccc(N(C)S(=O)(=O)c2cc(-c3cnc(C4CC4)o3)ccc2C)cc1	-9%	i	-2%	-6%	?
O=C1CC(CC(=O)N2CC3CCCC2C3)(c2cccc(F)c2)C(=O)N1Cc1cccnc1 (stereo not drawn)	·	i	·	·	·
Cn1cc(CN(C(=O)Nc2ccccc2)C2CCCCC2)c2ccccc21	16µM*	?	?	-4%	?
Cc1cc(C(=O)CN2C(=O)c3ccccc3S2(=O)=O)c(C)n1-c1ccccc1	-4%	i	-6%	-10%	4.5µM*
CN(CCc1ccccn1)C(=O)CCC1CCCN(C(=O)c2ccc3c(c2)OCCO3)C1 (stereo not drawn)	-14%	i	-2%	-3%	20%
